Reference: PMC4336329 (PLoS ONE, 2015)
Screen size: about 310,000 compounds; about 14,000 (4.5%) showed an effect of 50% or more. Effects have a minus sign here. Shown is part of a subset that was picked to be rich in strong results.

target: human ether-à-go-go-related gene (hERG) potassium channel (human, UniProt Q12809); test: primary screen, population patch clamp on CHO cells stably expressing hERG; higher = less effect of the substance
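Further: peak tail current of the secondary pulse compared with the same well before compound.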

Chain of human ether-à-go-go-related gene (hERG) potassium channel (Q12809 whole entry, looked up): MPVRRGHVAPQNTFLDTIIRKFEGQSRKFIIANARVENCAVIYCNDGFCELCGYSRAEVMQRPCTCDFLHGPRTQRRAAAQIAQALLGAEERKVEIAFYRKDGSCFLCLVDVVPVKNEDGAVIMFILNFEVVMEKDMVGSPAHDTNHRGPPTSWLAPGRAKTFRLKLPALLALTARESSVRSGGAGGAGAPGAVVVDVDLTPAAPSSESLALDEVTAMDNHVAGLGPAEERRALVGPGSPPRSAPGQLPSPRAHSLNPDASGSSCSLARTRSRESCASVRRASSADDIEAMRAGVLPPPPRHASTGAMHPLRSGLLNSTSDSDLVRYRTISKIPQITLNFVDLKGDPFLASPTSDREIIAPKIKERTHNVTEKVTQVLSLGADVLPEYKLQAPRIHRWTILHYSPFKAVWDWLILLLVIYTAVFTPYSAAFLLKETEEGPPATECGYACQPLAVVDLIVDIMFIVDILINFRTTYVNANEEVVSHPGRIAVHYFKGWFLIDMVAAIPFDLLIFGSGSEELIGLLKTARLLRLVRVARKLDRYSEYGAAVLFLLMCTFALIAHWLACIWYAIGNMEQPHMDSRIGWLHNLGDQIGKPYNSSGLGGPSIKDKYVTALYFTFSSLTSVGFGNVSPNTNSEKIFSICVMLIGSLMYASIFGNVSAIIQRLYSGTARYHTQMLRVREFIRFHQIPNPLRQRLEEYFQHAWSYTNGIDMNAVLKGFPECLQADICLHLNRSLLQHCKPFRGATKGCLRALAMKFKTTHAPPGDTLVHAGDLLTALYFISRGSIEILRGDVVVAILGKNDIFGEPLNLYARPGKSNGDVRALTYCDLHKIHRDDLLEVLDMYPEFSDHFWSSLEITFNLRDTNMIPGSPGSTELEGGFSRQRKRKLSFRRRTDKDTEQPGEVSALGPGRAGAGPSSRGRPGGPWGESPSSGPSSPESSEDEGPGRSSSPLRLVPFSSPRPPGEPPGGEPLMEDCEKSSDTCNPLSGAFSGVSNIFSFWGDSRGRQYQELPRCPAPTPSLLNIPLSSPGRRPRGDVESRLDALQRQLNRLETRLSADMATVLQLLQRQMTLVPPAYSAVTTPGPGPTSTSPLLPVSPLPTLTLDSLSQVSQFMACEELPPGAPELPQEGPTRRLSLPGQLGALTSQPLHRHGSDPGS

| Compound | hERG current change (%, negative = inhibition) at 10uM [%] |
| --- | --- |
| CC(=O)Nc1cc2c(cc1NC(=O)Cn1nc(-c3ccccc3)ccc1=O)OCCO2 | 11.9 |
| COC(=O)CCNC(=O)CCc1ccc(S(=O)(=O)N2CCCCCC2)cc1 | -12.1 |
| S=C(Nc1ccc(Cl)cc1)N(CCCN1CCOCC1)Cc1cccs1 | -32.4 |
| CC1(C)Cc2c(cnn2-c2cccc(F)c2)C(NC(=O)CSc2ccccn2)C1 (stereo not drawn) | -20.6 |
| Cc1ccc(C(=O)COC(=O)CNC(=O)Cc2ccccc2)cc1 | -2.44 |
| CCOc1ccc(C(=O)N[C@H](C(=O)Nc2ccccc2OC)C(C)C)cc1 | -28.7 |
| CCCCn1c(N)c(N(Cc2ccccc2OC)C(=O)c2cc(=O)[nH]c3ccccc23)c(=O)[nH]c1=O | 17.1 |
| COc1ccccc1/C=N/NC(=O)COCC(=O)N/N=C/c1ccccc1OC | 3.56 |
| CCOC(=O)C1(CCCc2ccccc2)CCN(C(=O)c2ocnc2C)CC1 | -56.1 |
| CCc1c(C)sc(NC(=O)CN2CCN(C(=O)c3ccco3)CC2)c1C(=O)OC | -39.7 |
| CN(C)CCCNCC(=O)NN(c1ccccc1)c1ccccc1.O=C(O)C(=O)O | -17.4 |
| C=CC[n+]1c(/C=C2\C=Cc3cc(C)ccc3N2CC)ccc2ccccc21.[Br-] | -83.5 |
| COc1ccccc1C(CCNCc1ccc(N(C)C)cc1)c1ccc(OC(C)C)cc1 (stereo not drawn) | -73.8 |
| O=[N+]([O-])c1ccc2c(c1)ncn2-c1ccccc1 | -21.6 |
| O=C(Nc1ccc2c(c1)OCO2)N1CCN(c2cccc(C(F)(F)F)c2)CC1 | -1.15 |
| COc1cccc(C(=O)NCC(C)(C)SCc2ccc(F)cc2)c1 | -28.2 |
| Cc1ccc(OCCCCn2c(CO)nc3ccccc32)cc1 | -14.6 |
| CCN(CC)CCCNC(=O)c1nn(-c2ccc(OC)cc2OC)c(=O)c2ccccc12 | -0.745 |
| CNC(=O)c1[nH]cnc1C(=O)N[C@@H](CC(C)C)C(=O)OCc1ccccc1 | -58.2 |
| CC(=O)C(C)n1c(CN(C)Cc2ccccc2)nc2c1c(=O)n(C)c(=O)n2C (stereo not drawn) | -5.4 |
| CCN(CC)CCCNC(=O)c1cn(CC)c2ccc(S(=O)(=O)N(C)C3CCCCC3)cc2c1=O | -75.7 |
| COC(=O)c1ccc(CSc2nnc3n(Cc4ccccc4OC)c(=O)c4ccccc4n23)o1 | -19.3 |
| Cn1c(=O)c2c(nc(SCC(=O)NCC3CCCO3)n2C)n(C)c1=O (stereo not drawn) | 2.28 |

| Compound | hERG current change (%, negative = inhibition) at 10uM [%] |
| --- | --- |
| Cc1ccc(S(=O)(=O)N2CCN(C(=O)COC(=O)CCc3ccccc3)CC2)c(C)c1 | -8.38 |
| COC(=O)c1oc2ccc(Br)cc2c1NC(C)=O | 3.19 |
| COc1ccc(S(=O)(=O)Nc2ccccc2-c2nnn(CC(=O)Nc3ccccc3OC)n2)cc1 | 5.49 |
| O=c1c2[nH]c3ccc(F)cc3c2ncn1CC1CCCO1 (stereo not drawn) | -16 |
| c1cc2c3c(cccc3c1)C(N1CCCCC1)=N2 | -66.2 |
| Cc1nc2c(-c3ccc(F)cc3)c(C)nn2c(C)c1CCC(=O)NCc1ccco1 | -19.9 |
| O=C(Nc1ccccc1N1CCOCC1)c1ccncc1 | -1.93 |
| Cc1cccc(-n2cc(CN3CCN(Cc4nccn4C)CC3)c(-c3cccc(F)c3)n2)c1 | 2.98 |
| O=S(=O)(c1ccccc1)c1nc(-c2ccco2)oc1NCc1cccnc1 | -20.1 |
| O=C(CNC(=S)N(Cc1ccccc1F)C1CCCCC1)NCCN1CCOCC1 | 43.3 |
| CCc1nc(OCCN(CC)CC)c2oc3ccccc3c2n1.Cl | -58.9 |
| O=C(NCc1nc2ccccc2[nH]1)C1=C[C@H](c2ccccc2)C[C@H](OCCCCO)O1 | -36.3 |
| O=C(c1cccc(Cl)c1)C1CCCN(Cc2ccc(N3CCNC3=O)cc2)C1 (stereo not drawn) | -43.7 |
| Cc1ccc(N2C(=O)C3C4CC(=O)C(c5ccccc54)C3C2=O)cc1C (stereo not drawn) | -12.3 |
| CSCCCN1CCC(n2nccc2NC(=O)CCCc2ccccc2)CC1 | -62.5 |
| CCOc1ncccc1C(=O)NC(C)CCc1ccccc1 (stereo not drawn) | -6.92 |
| Cc1cccc(NC(=O)CSc2nc3ccccc3nc2N2CCCCC2)c1 | -36.5 |
| O=C(O)CCc1ccc(-c2ccc(F)cc2)n1NC(=O)c1ccco1 | 8.01 |
| CC1(C)C(C=C(Cl)Cl)C1C(=O)Nc1ccc([N+](=O)[O-])cc1 (stereo not drawn) | 18.9 |
| CCOC(=O)C1CCCN(c2nc3ccccc3nc2C(C#N)C(=O)OC(C)COC)C1 (stereo not drawn) | -55.2 |
| COc1ccc(CCN(C)CCC(=O)Nc2c(C)cc(C)cc2C)cc1OC | -58.8 |
| CCOC(=O)C1=C(C)N(C)C(=S)N(C)C1c1ccc(OC)cc1 (stereo not drawn) | -10.5 |
| COc1ccc(CSc2nc3ccccc3c(=O)n2CCCN2CCOCC2)cc1F | -53.4 |

| Compound | hERG current change (%, negative = inhibition) at 10uM [%] |
| --- | --- |
| COc1ccc(CC2(CO)CCN(Cc3nc(C(C)C)cs3)CC2)cc1 | -48.4 |
| Cc1ccsc1C(=O)C1CCCN(Cc2ccccc2O)C1 (stereo not drawn) | -48.1 |
| COc1ccccc1Nc1nc(N)nc(CSC(=S)N2CCN(c3ccccc3)CC2)n1 | 6.86 |
| COc1ccc(OC)c(-n2c(SCC(C)=O)nnc2-c2cccc(S(=O)(=O)N(C)C)c2)c1 | -16.9 |
| O=C(c1ccccc1)N1CCN(c2nc3ccc([N+](=O)[O-])cc3s2)CC1 | -55.4 |
| CCN(CC)S(=O)(=O)c1ccc(C(=O)NC(C)(C)C)cc1 | 19.1 |
| Cc1sc(-c2c(C#N)c(N)nc3c2CCCCCC3)cc1[N+](=O)[O-] | -4.1 |
| COc1ccc(-c2nnc(SCc3nnc(-c4ccccc4)o3)n2C)cc1OC | -54.3 |
| COc1cc2ccccc2cc1C(=O)N(CCN(C)C)c1nc2c(F)cc(F)cc2s1.Cl | -10.1 |
| O=C(NN1CC(=O)N(c2cc(Cl)cc(Cl)c2)CC1=O)c1sccc1Cl | -0.682 |
| O=C(NC1CCN(CC(=O)N(c2ccccc2)c2ccccc2)CC1)c1ccc([N+](=O)[O-])cc1 | -78 |
| Cc1ccc(C(=O)NCCN2C3=NC[C@H](C(C)C)N3C[C@H]2Cc2ccc(O)cc2)cc1Br | -26.3 |
| O=C(NC(=S)N1CCOCC1)c1ccccc1Cl | 12.7 |
| CC(CCc1ccccc1)NC(=O)CNC(=O)c1cccs1 (stereo not drawn) | -5.72 |
| CC(C)(C)OC(=O)N1CCOCCOCCN(C(=O)OC(C)(C)C)CCOCCOCC1 | 7 |
| CC(=O)c1c(C)[n+]([O-])c2ccc3c(non3O)c12 | 13.6 |
| CC(C)COc1ccc(C(=O)N2C(=O)c3ccc(N)cc3C2=O)cc1 | 4.32 |
| CCOC(=O)c1ccc(NC(=O)N2CCN(c3ccccc3OC)CC2)cc1 | 11.4 |
| COc1cc2nc(CN3CCN(C(c4ccccc4)c4ccccc4)CC3)[nH]c(=O)c2cc1OC | 1.59 |
| CCOc1ccc(CN2CCN(Cc3cn(CC)nc3C)CC2CCO)cc1 (stereo not drawn) | -62 |
| CN(CCc1ccccc1)C1CCCN(S(=O)(=O)N(C)C)C1 (stereo not drawn) | -15.7 |
| COC(=O)Cn1c(=NC(=O)c2nc3ccccc3s2)sc2cc(S(N)(=O)=O)ccc21 | 6.74 |
| O=C(Sc1ccc(Cl)cc1)c1cccc(Cn2cc(C(F)(F)F)ccc2=O)c1 | 18.6 |

| Compound | hERG current change (%, negative = inhibition) at 10uM [%] |
| --- | --- |
| CCn1c(=O)c2c(cnn2C)c2ccccc21 | 2.58 |
| O=C(Cn1c(=O)cnc2ccccc21)Nc1cccc(S(=O)(=O)N2CCCCC2)c1 | -50.3 |
| Cc1cc(C)cc(NC(=S)N(CCCN2CCN(C)CC2)Cc2cccs2)c1 | -63.3 |
| COc1ccc(/C=N/N2CCN(c3ccccc3OC)CC2)cc1OC | -19.7 |
| COc1cccc(-c2cc(C(=O)N3CCN(C(=O)c4ccco4)CC3)on2)c1 | -13.9 |
| COC(=O)C1=C(N)N(c2ccccc2C(F)(F)F)C2=C(C(=O)CCC2)C1c1ccc2c(c1)OCO2 (stereo not drawn) | 20.5 |
| Cc1cc(C)c2nc(-c3ccccn3)cc(C(=O)n3cccn3)c2c1 | 22.9 |
| COc1ccc(N2CCN(c3nc(Nc4ccc(C)c(F)c4)nc(N4CCCC4)n3)CC2)cc1 | 8.35 |
| O=c1cc(CSc2ccccc2)nc(-c2ccccc2)[nH]1 | 6.19 |
| C=CCn1c(CCNC(=O)c2cccs2)nnc1SCC(=O)Nc1cccc(F)c1 | -34.6 |
| CC(C)c1cc(-c2cc(-c3ccccc3)on2)nc(NC2CCCC2)n1 | 6.4 |
| CCCCN1C(=S)NC[C@@H]1Cc1ccccc1 | -11.8 |
| O=C(Cc1ccccc1)NCCSCc1ccc(Cl)cc1 | -9.5 |
| Cc1ccc(OCc2nnc(SCC(=O)c3ccccc3)n2-c2ccccc2)cc1 | 1.75 |
| Cc1cccc(NC(=O)c2cc(S(=O)(=O)NCc3ccco3)ccc2F)c1C | 4.11 |
| COc1ccc(OCc2nc(N)nc(Nc3ccccc3OC)n2)cc1 | 9.46 |
| CCN(CC)C(=O)C1CCC(C)(C(=O)O)C1(C)C (stereo not drawn) | 3.91 |
| CCc1cc(=O)[nH]c(SCCCF)n1 | -50.2 |
| CCN1CCCC(OC(=O)c2cc(-c3ccc(C)cc3)nc3ccccc23)C1.Cl (stereo not drawn) | -8.97 |
| CC1(C)CC2CC(C)(CN2S(=O)(=O)c2ccc(F)cc2F)C1 (stereo not drawn) | -11.8 |
| Cc1cc(NC(=O)C(C)SCC(=O)OCC(=O)N(Cc2ccccc2)C(C)(C)C)no1 (stereo not drawn) | -35.4 |
